Hits are enriched below; roughly 13% of the tested compounds scored in any of these assays.
CHX counter = counter-screen for Shiga toxin inhibitors: cycloheximide protein synthesis inhibition | 300,000 compounds, 12% hits | cell reporter, cycloheximide protein synthesis inhibition counterscreen | max response, %; in the data active = max response mostly above about 13%, no sharp cut-off; inactive = mostly below about 14%; also: read at 38.3 µM for the half of the compounds with a filed dose; 0% is about no effect
Lassa entry inh = Lassa virus entry inhibition; 300,000 compounds, 1.2% hits; Lassa virus pseudotype entry inhibition, cell reporter; Potency, µM (top dose mostly 37.9 µM), for the others: top-dose activity change, negative = inhibition, hits mostly inhibitors; calls by dose curve; tested in HEK293 cells; also: potency is read from the fitted curve at half-maximal effect; % is scaled to controls: 0 for no effect and ±100 for the full control effect; nearly all actives have a fitted effect of over 50% in size
MARV entry inh = inhibitors of Marburg virus binding or cell entry; 300,000 compounds, 1.8% hits; Marburg virus pseudotyped entry inhibition, cell reporter; Potency, µM (top dose mostly 37.8 µM), for the others: at the highest dose activity change, negative = inhibition, actives largely listed as inhibitors; calls by dose curve; tested in HEK293 cells; also: potency is read from the fitted curve at half-maximal effect; % is scaled to controls: 0 for no effect and ±100 for the full control effect
HCV inh = blocks hepatitis C virus. 340,000 compounds, 3.4% hits. Huh7.5.1 HCVcc-Cre infection, luciferase reporter, 44 h. Potency, µM (top dose mostly 41.8 µM), without a hit: top-dose activity change, negative = inhibition, actives largely listed as inhibitors; active = well fitted inhibition curve with a large enough effect; inconclusive = small, poorly fitted or top-dose-only effect, or another doubt; inactive = no such curve, though single readings can be large or run the other way; also: potency is read from the fitted curve at half-maximal effect; % is scaled to controls: 0 for no effect and ±100 for the full control effect
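Luciferase read-out (15 sec integration) after a 15 min room-temperature substrate step quantifies HCVcc-Cre infection. Cells, 1,000 per well, had compound added 4 h post-plating, then virus at ~0.5 moi, and were cultured 44 h.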
FMDV inh = foot and mouth disease virus antiviral activity; FMDV antiviral cell-based qHTS; Potency, µM (series often up to 57.9 µM), inactives show at the highest dose activity change, negative = inhibition, actives largely listed as inhibitors; 410,000 compounds, 1.2% hits; AID 1159524; calls by dose curve; tested in HEK293T cells; also: read-out not given here; potency is read from the fitted curve at half-maximal effect; % is scaled to controls: 0 for no effect and ±100 for the full control effect; nearly all actives have a fitted effect of over 45% in size
Shiga inhibitor = blocks Shiga toxin action in Vero cells; Vero cells, Shiga toxin protein synthesis inhibition reporter; inhibition, % at 38.7 µM; 290,000 compounds, 9.2% hits; AID 2315; in the data active = inhibition mostly above about 28%, no sharp cut-off; inactive = mostly below about 43%; also: 0% is about no effect
Starred values were filed as active, the others as inactive; ? = inconclusive; / = not tested or not shown; ! = not confirmed by another sample; [ ] = another dose, or the depositor's remark.

SMILES	CHX counter	Lassa entry inh	MARV entry inh	HCV inh	FMDV inh	Shiga inhibitor
COC(=O)c1ccc(COc2ccccc2/C=N/NC(N)=O)o1	6	7%	?	9%	-1%	-7
CC1CCC2(CC1)NC(=O)N(CC(=O)N1CCN(C(=O)c3cccs3)CC1)C2=O (configuration not stated)	/	/	/	-26%	-11%	/
CN(Cc1cccc2ncccc12)C(=O)c1cnn(-c2ncc3c(n2)-c2ccccc2CC3)c1C1CC1	/	/	/	/	28µM*	/
O=C(CN1C(=O)COc2ccc(S(=O)(=O)N3CCOCC3)cc21)Nc1ccc(F)c(Cl)c1	/	-20%[46.1 µM]	/	/	14%	/
O=C(COc1ccccc1)N1CCN(c2nnc(-c3ccccc3)c3ccccc23)CC1	-5	-39%	?	?	?	-17
Cc1c(Cl)cccc1NC(=O)CNC(=O)C1CC(=O)N(C2CCCC2)C1 (configuration not stated)	/	/	/	2%	-2%	/
O=C(Nc1ccccc1)Nc1nncs1	-4	2%	2%	1%	-21%	-5
O=C(O)c1ccc(CSc2nnnn2-c2ccc(F)cc2)cc1	-1	17%[46.1 µM]	?	26%	-5%	-7
Cc1nc(NC(=O)c2ccc(Br)s2)sc1C(=O)N(C)C	44*	91%[14.3 µM]	?	-1%	90%	50*
CC(NC(=O)c1cccc(S(=O)(=O)N2CCN(Cc3ccccc3)CC2)c1)c1ccc(Cl)cc1 (configuration not stated)	/	0.89µM*	?	?	-29%	/
Cc1nnc(-c2ccco2)c2cn(-c3cccc(Br)c3)nc12	44*	?	-16%[46.1 µM]	?	22µM*	18
CN(C)S(=O)(=O)c1cccc(C(=O)Nc2cc(Cl)cc(Cl)c2)c1	2	?	-4%	11µM*	-6%	40
O=C(/C=C/C=C/c1ccccc1)c1ccco1	51*	/	/	-20%	40%	103*
OCCN1CCN(C(=S)NCCc2ccccc2)CC1	18*	?	28%	?	0%	71*
CCc1ccc(-n2c(=O)c3c(C)c(C(=O)N(C)C)sc3n(Cc3ccccc3F)c2=O)cc1	/	1%[46.1 µM]	/	/	-18%	/
Cc1ccc(S(=O)(=O)N2CCC(C(=O)Nc3ccc(C(C)C)cc3)CC2)cc1	/	/	/	11µM*	0%	/
COc1cc(NC(=O)c2cc([N+](=O)[O-])ccc2NC(=O)CNC2CCCCC2C)cc(OC)c1 (configuration not stated)	-3	?	?	6.3µM*	-24%	-5
CC1CC(=O)C2=C(C1)Nc1ccccc1N=C2 (configuration not stated)	-3	-3%	-2%	10%	-2%	-21
CCCCn1c(O)c(N=NC(=O)c2ccco2)c2ccccc21	66*	?	?	-2%	-5%	86*
CCN1C(=O)/C(=C/c2nc3ccccc3c(=O)[nH]2)c2ccccc21	26*	3%	?	12%	17%	-3
Cc1nnc(NC(=O)CSc2ncn(-c3ccccc3)n2)s1	7	10%	1%[46.1 µM]	5%	12%	20
CC1C/C(=C\c2cccnc2)C(=O)/C(=C/c2cccnc2)C1 (configuration not stated)	-6	2.9µM*	2.1µM*	?	3.5µM*	-13
Nc1cc(=O)[nH]c(SCC(=O)Nc2cc(S(=O)(=O)N3CCCCCC3)ccc2Cl)n1	/	-2%	-23%	1%	0%	/
Cc1ccc(NC(=O)CN(C)C(=O)COC(=O)c2ccc(NC(=O)CC#N)cc2)cc1	/	5%	-13%	9%	-17%	/
C(#Cc1ccc(C#CCN2CCOCC2)cc1)CN1CCOCC1	-2	-19%	-1%	-4%	-1%	-8
SMILES	CHX counter	Lassa entry inh	MARV entry inh	HCV inh	FMDV inh	Shiga inhibitor
Clc1ccc(-c2nnc(CSc3nnc(-c4cccs4)o3)o2)cc1	23	16%	6%[46.1 µM]	-18%	28%	36
Cc1cc(C(=O)Nc2ccc(N3CCCC3)c(Cl)c2)ccc1[N+](=O)[O-]	47*	4%[46.1 µM]	?	?	2%	31*
COc1ccccc1OCCNC(=O)c1ccco1	9	7%[46.1 µM]	29%[46.1 µM]	16%	10%	22
O=C(Nc1ccncc1)Nc1ccc(F)cc1F	27*	47%[14.3 µM]	21%	10%	19%	54*
COc1cc(/C=N/NC(=O)c2cccnc2)ccc1OS(=O)(=O)c1ccc(C)cc1	6	1%	-18%	-1%	2%	1
CCOC(=O)c1cccc(NC(=O)CN2CCN(c3ccc(OC)cc3)CC2)c1	-4	1.1µM*	-12%	4%	-23%	-4
O=C(Nc1cccc(-c2cn3cccnc3n2)c1)c1ccco1	24*	1%	-1%	-19%	-4%	29
CCOc1ccc(C(=O)NCC(=O)N2CCCC2)cc1	18	1%	2%[46.1 µM]	21%	-6%	50*
Cc1ccccc1NC(=O)C(C)SCc1ccccc1 (configuration not stated)	5	?	-2%[46.1 µM]	7%	3%	36
CCOc1ccc2oc(C(=O)NC3CCN(Cc4ccccc4)CC3)c(C)c2c1	-3	11µM*	?	?	?	12
CC(=O)Nc1cccc(Oc2ccc(-c3noc(C)n3)cc2)c1	44*	?	?	?	9%	79*
C=CCNc1oc(-c2cccc3ccccc23)nc1C#N	46*	5%	8%	6.3µM*	/	45*
N#CCCn1cc(C(=O)NCc2ccccc2)c(-c2cccs2)n1	7	-11%[46.1 µM]	-26%[46.1 µM]	5%	42%	3
O=C(OCCOc1ccccc1)c1cc(S(=O)(=O)N2CCOCC2)ccc1Cl	/	/	/	11%	-17%	/
Cc1ccc(NC(=O)Cn2c(=O)cnc3ccccc32)cc1S(=O)(=O)N1CCCCC1	/	/	/	11µM*	?	/
Cc1cc2c(c(=O)n1Cc1ccco1)C(c1cccnc1)C(C#N)=C(N)O2 (configuration not stated)	1	7%	0%	20%	8%	1
Cc1cccc(C)c1NC(=O)CN1CCC(Cc2ccccc2)CC1	/	/	/	/	-18%	/
Nc1ccc(-c2nc3c(Cl)cc(N)cc3[nH]2)cc1	-8	11µM*	?	?	4µM*	-20
CC12CCC3c4ccc(OC(=O)N(CCCl)CCCl)cc4CCC3C1CCC2O (configuration not stated)	/	5.6µM*	?	?	-30%	/
O=C(/C=C/c1c(F)cccc1Cl)N1CCc2ccccc2C1	14*	?	?	-4%	28%	/
COCCCn1c(SCCc2ccccc2)nc2cc(OC)c(OC)cc2c1=N	1	/	/	13µM*	?	-8
COc1ccc2c(c1)c(CC(=O)Nc1ccc(C(C)=O)cc1)c(C)n2C(=O)c1ccc(Cl)cc1	47*	?	?	-28%	18%	83*!
CCOC(=O)c1ccccc1NC(=O)c1ccccc1SC	-2	0%	?	?	-13%	-8
O=C1O/C(=C\c2ccccc2)c2ccccc21	31*	10%	-2%	12%	57%	45*
CCc1ccc(CNC(=O)c2cc3n(n2)CCCN(Cc2ccccc2)C3=O)cc1	/	/	?	/	-17%	/
Cc1ccc(NS(=O)(=O)c2cc(-c3n[nH]c(=O)c4ccccc34)ccc2C)cc1	-2	?	5µM*	?	-65%	-14

Compound activity deposited in PubChem by National Center for Advancing Translational Sciences (NCATS).
